The results in this text go back to PubChem BioAssay (NCI).

Several values for one entry are separate records, joined by “and”; a condition that tells them apart may be missing. Equal values may be shown once. The panel holds about 83,000 compounds, 20% with a hit somewhere; the sample as a whole holds those more often.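 Negative percent growth values reflect cell death: -40 means 40% of the cells present at the start died, and -100 means all died.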 Activity calls are given as the source filed them. Rule for the calls: active = growth percent below 10; inactive = the rest.

Experiment in all cases: NCI-60 one-dose screen, 48 h (100 = growth as untreated, 0 = no growth, -100 = all killed)
One assay concerns SK-MEL-2 melanoma. Conditions: 10 µM.
In a further assay the test system is EKVX NSCLC. The settings on record: 10 µM.
A further assay deals with SN12C renal. Conditions: 10 µM.
For the next assay, the system named is UO-31 renal. Conditions: 10 µM.
The subject of the next assay is TK-10 renal.
The test system of another assay is ACHN renal. Conditions: 10 µM.
The test system of the next assay is CAKI-1 renal. Conditions: 10 µM.
The test system of another assay is A498 renal. The settings on record: 10 µM.
Another assay relates to CCRF-CEM leukemia. The settings on record: 10 µM.
Another assay has as its system HL-60(TB) leukemia. The settings on record: 10 µM.

Take `C=C1C(=O)O[C@@H]2C[C@@H](C)[C@@H]3C=CC(=O)[C@@]3(C)[C@@H](O)[C@H]12`: the growth was -24.4% (active) with SK-MEL-2 melanoma; -61% (active) with EKVX NSCLC; 9.98% (active) in the assay with SN12C renal; -94.9% (active) in the assay on UO-31 renal; -97.9% (active) in the assay on TK-10 renal (10 µM unless noted); -93.5% (active) with ACHN renal. Also, the growth is -91.6% (active) in the assay with CAKI-1 renal, -17.1% (active) in the assay with A498 renal and -42.4% (active) in the assay on CCRF-CEM leukemia.
Consider `[Cl][Hg][c]1ccc2ccccc2c1`, for which the growth in the assay on SK-MEL-2 melanoma was -90.7% (active); with EKVX NSCLC, -48.6% (active); in the assay with SN12C renal it was -67.1% (active); in the assay on UO-31 renal, -89.3% (active); in the assay with TK-10 renal (10 µM unless noted), -95.3% (active); with ACHN renal, -85.5% (active). Also, the growth with CAKI-1 renal was -94% (active); in the assay with A498 renal it was -9.18% (active); in the assay on HL-60(TB) leukemia it was -20.3% (active); with CCRF-CEM leukemia, 0.0061% (active).
Take `CC1CCC2(OC1)OC1C(O)C3C4CCC5CC(OC6OC(CO)C(OC7OC(CO)C(O)C(OC8OCC(O)C(O)C8O)C7OC7OC(CO)C(O)C(OC8OC(CO)C(O)C(O)C8O)C7O)C(O)C6O)C(O)CC5(C)C4CCC3(C)C1C2C` (stereo not drawn): the growth was 8.3% (active) in the assay on SK-MEL-2 melanoma; -17.2% (active) in the assay on EKVX NSCLC; -26.9% (active) in the assay with SN12C renal; -96.8% (active) with UO-31 renal; -27.4% (active) with TK-10 renal (10 µM); -99% (active) and -94% (active) in the assay with TK-10 renal (100 µM). Further, the growth is 1.57% (active) in the assay on ACHN renal, -63% (active) with CAKI-1 renal, -17.1% (active) with HL-60(TB) leukemia and -15.7% (active) in the assay on CCRF-CEM leukemia.
Consider `O=[N+]([O-])c1cc[n+]([O-])c2ccccc12`, for which the growth in the assay on SK-MEL-2 melanoma is -56.2% (active); in the assay on EKVX NSCLC, -3.54% (active); with SN12C renal, -27.5% (active); in the assay with UO-31 renal, -29.5% (active); in the assay with TK-10 renal (10 µM unless noted) it was -22.6% (active); in the assay with ACHN renal, -42.4% (active). The growth in the assay with CAKI-1 renal was -28% (active); in the assay with A498 renal, -34.7% (active); in the assay on HL-60(TB) leukemia, -26.9% (active); with CCRF-CEM leukemia, -11.1% (active).
`C#CC1(O)CCC(C(C)(C)C)CC1` (stereo not drawn): the growth was 112% (inactive) with SK-MEL-2 melanoma; 118% (inactive) in the assay with EKVX NSCLC; 104% (inactive) in the assay with SN12C renal; 108% (inactive) with UO-31 renal; 106% (inactive) in the assay with TK-10 renal (10 µM unless noted); 104% (inactive) in the assay on ACHN renal. The growth in the assay on CAKI-1 renal was 110% (inactive); in the assay with A498 renal it was 99.5% (inactive); in the assay on HL-60(TB) leukemia, 140% (inactive); with CCRF-CEM leukemia it was 96.6% (inactive).
As to `COc1ccc(/C=C\[N+](=O)[O-])cc1OC`, the growth is 92% (inactive) and 92.7% (inactive) in the assay with SK-MEL-2 melanoma; 103% (inactive) and 76.3% (inactive) with EKVX NSCLC; 81.4% (inactive) in the assay with SN12C renal; 33.1% (inactive) and 75.1% (inactive) in the assay on UO-31 renal; 85.9% (inactive) and 76.5% (inactive) in the assay on TK-10 renal (10 µM unless noted); 64.4% (inactive) and 79.1% (inactive) with ACHN renal. For the same compound, the growth in the assay with CAKI-1 renal is 63.1% (inactive) and 58.6% (inactive); in the assay on A498 renal, 92.9% (inactive) and 77.8% (inactive); in the assay with HL-60(TB) leukemia it was 44.3% (inactive) and 2.41% (active); in the assay on CCRF-CEM leukemia it was 70.2% (inactive) and 27.2% (inactive).
Consider `O=C1C(=O)c2ccccc2-c2ccccc21`, for which the growth in the assay with SK-MEL-2 melanoma is -50.3% (active); in the assay with EKVX NSCLC, -96.9% (active); in the assay on SN12C renal, -61.5% (active); in the assay with UO-31 renal, -86.4% (active); in the assay with TK-10 renal (10 µM unless noted) it was -97.9% (active); with ACHN renal it was -94.3% (active). For the same compound, the growth in the assay with CAKI-1 renal was -100% (active); in the assay with A498 renal it was 88.9% (inactive); in the assay on HL-60(TB) leukemia, -42.4% (active); in the assay with CCRF-CEM leukemia, -10.9% (active).
For the compound `C=NCC#N`, the growth with SK-MEL-2 melanoma was 96.9% (inactive) and 82.2% (inactive); in the assay with EKVX NSCLC, 115% (inactive); with SN12C renal, 99.9% (inactive) and 99.6% (inactive); with UO-31 renal, 87.1% (inactive) and 91.8% (inactive); with TK-10 renal (10 µM unless noted), 100% (inactive) and 90% (inactive); in the assay with ACHN renal, 96.7% (inactive) and 105% (inactive). In addition, the growth was 98.1% (inactive) and 115% (inactive) in the assay on CAKI-1 renal; 110% (inactive) in the assay with A498 renal; 99.1% (inactive) and 112% (inactive) in the assay with HL-60(TB) leukemia; 118% (inactive) with CCRF-CEM leukemia.
For `CS(=N)(=O)CCC(N)C(=O)O` (stereo not drawn), the growth with SK-MEL-2 melanoma was 107% (inactive); in the assay with EKVX NSCLC, 109% (inactive); in the assay with SN12C renal it was 102% (inactive); with UO-31 renal it was 95.1% (inactive); in the assay on TK-10 renal (10 µM unless noted), 94.1% (inactive); with ACHN renal it was 103% (inactive). In addition, the growth is 83.2% (inactive) in the assay on CAKI-1 renal, 129% (inactive) in the assay on A498 renal and 127% (inactive) in the assay on HL-60(TB) leukemia.
Consider `O=[N+]([O-])c1ccc(Br)c([N+](=O)[O-])c1`, for which the growth with SK-MEL-2 melanoma was 96.8% (inactive); in the assay with EKVX NSCLC, 115% (inactive); in the assay on SN12C renal, 90.1% (inactive); in the assay on UO-31 renal it was -18.2% (active); in the assay on TK-10 renal (10 µM unless noted), 102% (inactive); in the assay with ACHN renal it was 52.6% (inactive). The growth with CAKI-1 renal is -93.5% (active); with A498 renal it was 98.3% (inactive); in the assay with HL-60(TB) leukemia, 43% (inactive); with CCRF-CEM leukemia it was 46.4% (inactive).
Turning to `[Cl][Hg][c]1ccc(Cl)s1`, the growth with SK-MEL-2 melanoma was 64.3% (inactive); in the assay with EKVX NSCLC, -18.7% (active); in the assay on SN12C renal, 34.1% (inactive); with UO-31 renal, -64.3% (active); with TK-10 renal (10 µM unless noted) it was 30.9% (inactive); with ACHN renal, -80.9% (active). Also, the growth was -53% (active) in the assay on CAKI-1 renal, 104% (inactive) with A498 renal, -17.2% (active) in the assay on HL-60(TB) leukemia and -11% (active) in the assay with CCRF-CEM leukemia.
